The panel holds about 83,000 compounds, 20% with a hit somewhere; the sample as a whole holds those more often.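 Assay: single dose, 48 h. Readout: percent growth (0 = no net growth; negative = cell death). Active: <10.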 Activity calls are given as the source filed them.

The subject of this assay is TK-10 renal. The assay is described as follows: NCI-60 one-dose screen, 48 h (100 = growth as untreated, 0 = no growth, -100 = all killed). Conditions: 10 µM unless noted.
As to `Cc1cc(C)c(S(=O)(=O)N2CCN(c3cc4c(cc3F)c(=O)c(C(=O)O)cn4C3CC3)CC2)c(C)c1`, the growth was 86.5% (inactive).
As for `CCn1cc(C(=O)O)c(=O)c2cc(F)c(N3CCN(S(=O)(=O)c4ccc(OC)c(OC)c4)CC3)cc21`, the growth is 100% (inactive).
Turning to `Cc1ccc(S(=O)(=O)OCC(=O)Nc2ccc(C(=O)O)c(O)c2)cc1`, the growth was 118% (inactive).
Regarding `O=S(=O)(c1ccccc1)n1ccc(-c2ccc3c(c2)CCO3)n1`, the growth is 76.2% (inactive).
Then `Clc1ccc(-c2nc(-c3ccco3)cn3ccnc23)cc1`, with 11.9% (inactive).
Take `CCn1cc(C(=O)O)c(=O)c2cc(F)c(N3CCN(S(=O)(=O)c4cccc5ccccc45)CC3)cc21`: the growth is 26% (inactive).
For the compound `O=P([O-])(O)OP(=O)([O-])O.[NH-][C@H]1CCCC[C@@H]1[NH-].[OH-].[OH-].[Pt+4]`, the growth was 102% (inactive).
Next, `O=C(CC(O)c1ccncc1)c1ccccc1` (centres undefined): -30.8% (active).
Take `O=c1oc2c([nH]c3ccc4ccccc4c32)c2ccccc12`: the growth is 127% (inactive).
Consider `Nc1c(C(=O)Nc2ccccc2)sc2nc3c(cc12)CCC3`, for which the growth is 96% (inactive).
As to `COc1ccc(C2CC(c3cccs3)=NN2c2ccc(S(=O)(=O)NC(=O)NCc3cccc(OC)c3)cc2)cc1` (centres undefined), the growth was 96% (inactive).
Take `COc1cc(NC(=O)CSc2nc3ccc(C)cc3c(=O)n2-c2ccccc2)cc(OC)c1OC`: the growth was 104% (inactive).
Next, `Cc1ccc(S(=O)(=O)OC2COCOC2C(OS(=O)(=O)c2ccc(C)cc2)C2OCOCC2OS(=O)(=O)c2ccc(C)cc2)cc1` (centres undefined): 101% (inactive).
For the compound `CC(=O)Nc1ccc(S(=O)(=O)N2C(=O)CCC2C(=O)Nc2ccc(Br)cc2)cc1` (centres undefined), the growth was 63.6% (inactive).
As to `O=C(O)c1ccc(-n2c(=O)c3ccccc3c3ccccc3c2=O)cc1`, the growth is 97.9% (inactive).
As to `CS(=O)(=O)N(c1cc(-c2ccc3ncnc(Nc4cccc(Cl)c4)c3c2)cnc1Cl)S(C)(=O)=O`, the growth is 2.1% (active).
For the compound `CN(C)c1ncc(-c2ccc(C(F)(F)F)cc2)c(NC2CCCCCC2)n1`, the growth is 65.2% (inactive).
Then `O=S(=O)(NCCNc1cc(-c2cn(-c3ccccc3)nc2-c2ccccc2)ccn1)c1cccc2ccccc12`, with 66.8% (inactive); and `CC/C=C\C[C@H](O)C/C=C1/C(=O)C(Cl)=C[C@@H]1C/C=C\CCCC(=O)O`, with 78.9% (inactive).
For the compound `CC[C@H](C)[C@@H]1NC(=O)[C@H]([C@@H](C)O)NC(=O)C(Cc2ccccc2)NC(=O)[C@@H]2CCCN2C(=O)C(C(C)C)NC(=O)C(Cc2ccccc2)NC(=O)CNC(=O)[C@@H]2CCCN2C1=O` (some centres undefined), the growth is 116% (inactive).
In the case of `O=C(Nc1cc(C(F)(F)F)cc(C(F)(F)F)c1)Nc1ccc(OCc2nnc(-c3ccc(Cl)cc3)o2)c(F)c1`, the growth is 21.1% (inactive).
Consider `Oc1ccc(N=Cc2ccccc2)cc1`, for which the growth was 108% (inactive).
For the compound `Nc1ccccc1C#C/C=C\C#Cc1cccc(O)c1`, the growth was 83.8% (inactive).
Turning to `CCn1cc(C(=O)O)c(=O)c2cc(F)c(N3CCN(S(=O)(=O)c4ccc(Cl)cc4Cl)CC3)cc21`, the growth is 12.4% (inactive).
Then `COc1cc(CNC(=O)CSc2nc3ccccc3c(=O)n2Cc2cc(OC)c(OC)c(OC)c2)cc(OC)c1OC`, with 99.7% (inactive); and `COc1cc(CCn2nnc3c(NCCCCO)ncnc32)cc(OC)c1`, with 119% (inactive).
Regarding `C/C(=C\c1csc(C)n1)[C@@H]1C[C@@H]2O[C@]2(C)CCC[C@H](C)[C@H](O)[C@@H](C)C(=O)C(C)(C)[C@@H](O)CC(=O)N1`, the growth is -68% (active).
For `COc1ccc(S(=O)(=O)N2CCN(c3cc4c(cc3F)c(=O)c(C(=O)O)cn4C3CC3)CC2)c(OC)c1`, the growth is 96.8% (inactive).
For the compound `CC[C@]1(O)C[C@@H]2CN(Cc3c([nH]c4ccccc34)[C@@](C(=O)OC)(c3cc4c(cc3OC)N(C)[C@H]3[C@@](O)(C(=O)OC)[C@H](OC(C)=O)[C@]5(CC)[C@@H]6C[C@@H]6CN6CC[C@]43[C@@H]65)C2)C1`, the growth was 55.7% (inactive).
On to `COC1=CC(c2ccc[nH]2)=N/C1=C\c1[nH]c(C)c(C(=O)CCCCC(=O)Oc2ccc3c(c2)CCC2C3CC[C@]3(C)[C@@H](O)CC[C@@H]23)c1C` (some centres undefined), for which the growth was 96.7% (inactive).
Consider `N#Cc1ncc(-c2ccc(F)c(F)c2F)c(NC2CCCCCC2)n1`, for which the growth was 91.5% (inactive).
For `O=C(O)c1cn(C2CC2)c2cc(N3CCN(S(=O)(=O)c4ccc(Cl)c(Cl)c4)CC3)c(F)cc2c1=O`, the growth is 33.2% (inactive).
As to `CCCCCCCCCCCCOB(OCCCCCCCCCCCC)OCCCCCCCCCCCC`, the growth was 101% (inactive).
Then `CNC(C)=O`, with 91.1% (inactive); and `COc1cc2nc(N3CCC[C@@H](NC4=CC(=O)c5ccccc5C4=O)C3)nc(N)c2cc1OC`, with -49.3% (active).
Regarding `COC(=O)[C@H]1[C@H](OC)[C@@H](OC(=O)/C=C/c2ccncc2)CC2CN3CCc4c([nH]c5cc(OC)ccc45)[C@@H]3C[C@@H]21` (some centres undefined), the growth is 91.6% (inactive).
Consider `Clc1nc(-c2cccnc2)nc2sc3c(c12)CCCCCC3`, for which the growth is 103% (inactive).
As for `O=c1oc2cc(OS(=O)(=O)c3ccc(F)cc3)ccc2c2c1CCCCC2`, the growth was 89.6% (inactive).
Regarding `CC(=O)C1CCC(C)=CC1=O` (centres undefined), the growth is 97.7% (inactive).

The values are drawn from PubChem BioAssay (NCI).
